This note sets out measurements from PubChem BioAssay (NCI).

About 83,000 compounds went through this panel and 20% of them were active in at least one assay; those are over-represented in the sample as a whole.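 In brief: 96-well plates, 48 h treatment, single concentration, percent growth endpoint.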 Values without a mark were called inactive. Active and inactive are the calls of the source.

The assay concerns MCF7 breast. The assay is described as follows: NCI-60 one-dose screen, 48 h (100 = growth as untreated, 0 = no growth, -100 = all killed). As to conditions: 10 µM. As to the method: Growth inhibition of the MCF7 human tumor cell line is measured as a screen for anti-cancer activity. Cells are grown in 96 well plates and exposed to the test compound for 48 hours. Compounds are tested at a single concentration, which is 10^-5 M for most compounds. The reported endpoint is percent growth (GI% or GIPRCNT), where numbers from 0 - 100% represent growth inhibition, and numbers from -100% - 0 represent cell death. For example, a value of 40 represents 60% growth inhibition. A value of 0 means no net growth occurred over the course of the experiment. A value of -40 indicates 40% of cells at the beginning of the experiment died by the end of the experiment. A value of -100 means all cells are dead at the end of the experiment.
NCI-60 Human Tumor Cell Lines Screen was performed using the standard one-dose NCI protocol, which is described in more detail at https://dtp.cancer.gov/discovery_development/nci-60/default.htm.
Compounds with GIPRCNT values below 10 were considered active. Activity score was based on GIPRCNT using the following formula: […]
Score is 0 for GIPRCNT values of 100 or above, 50 for GIPRCNT values of 0, and 100 for GIPRCNT values of -100.
Turning to `COc1ccc(C(=O)N2C=Cc3ccccc3C2C#N)cc1` (stereo not given), the growth is 96.4%.

For the compound `O=C(CI)OCC(COC(=O)CI)OC(=O)CI`, the growth is 56.1%.

In the case of `CCC(=O)OC1CCC2C3CCC(=O)OC3C(C)(CCC(=O)O)CC12C` (stereo not given), the growth was 30.9%.

As to `COc1cc2cc(Oc3ccc(NC(=O)c4cccc(C(F)(F)F)c4)cc3)c(C)nc2cc1OC`, the growth was 31%.

Turning to `CCN(CC)CCCOc1cccc2c1C(=O)c1cccc(OCCCN(CC)CC)c1C2=O`, the growth was 11.9%.

`Nc1ncnc2c1ncn2C1(CO)OCC(O)C(O)C1O` (stereo not given): the growth is 101%.

`CCCc1cn(CC(=O)Nc2nc3ccccc3s2)nn1`: the growth was 100%.

With `Cc1c(Cl)cccc1NC(=O)CN1CCOCC1`, the growth is 98.1%.

With `O=C(CCCSc1nc(-c2ccccc2)cc(-c2ccc(Cl)cc2)n1)NO`, the growth is 4.12% (active).

Consider `CCOC(=O)c1cc(C(=O)c2cc(OC)c(OC)c(OC)c2)n2ncc3ccccc3c12`, for which the growth was 30.4%.

With `COc1ccc(Cl)cc1Nc1nc(C(F)(F)F)ccc1C(=O)N/N=C/c1cc(OC)c(OC)c(OC)c1`, the growth is 17.8%.

For the compound `CN1C(=O)C2(Nc3cc(Cl)ccc3S2)c2cc(Cl)ccc21` (stereo not given), the growth is 75.4%.

On to `Cc1ccc(C(=O)/C=C/c2ccccc2)s1`, for which the growth was 40%.

As for `COc1ccc(/C=C2\CCCC3=C2NC(N)=NC3c2ccc(OC)c(OC)c2)cc1OC` (stereo not given), the growth was 27.6%.

As for `CCCCN(CCCC)C(=O)[C@H](CC)[C@@H]1CC[C@@H](C)[C@@H]([C@H](C)[C@@H](O)[C@@H](C)C(=O)[C@H](CC)C2O[C@]3(C=CC(=O)[C@]4(CC[C@@](C)([C@H]5CC[C@](O)(CC)[C@H](C)O5)O4)O3)[C@H](C)C[C@@H]2C)O1` (stereo not given in full), the growth is 16.2%.

In the case of `COc1ccc(-c2cc(-c3ccccc3)nc(SCCCC(=O)NO)n2)cc1`, the growth was -5.14% (active).

Consider `COc1ccc(-c2cc(-c3ccc(OC)c(OC)c3)nc(SCCCC(=O)NO)n2)cc1`, for which the growth is -22% (active).

As for `COc1cc(-c2nn(-c3ccc(NC(=O)NCCNS(=O)(=O)c4ccc(F)cc4)cc3)cc2-c2ccncc2)ccc1Cl`, the growth is 6.49% (active).

Take `COc1cc(/C=C/c2cc(/C=C/c3ccc(O)c(OC)c3)n(C(=O)Nc3ccc(C)cc3)n2)ccc1O`: the growth is 6.3% (active).

Consider `COc1cc(CNC(=O)C2CSC3(C)c4ccccc4C(=O)N23)cc(OC)c1OC` (stereo not given), for which the growth was 93.7%.

With `c1ccc(CSc2ncccc2-c2nnc(SCCN3CCOCC3)o2)cc1`, the growth was 94.9%.

Take `CCOC(=O)CN(c1sc(C)c(C)c1C(=O)OCC)S(=O)(=O)c1ccc(C)cc1`: the growth is 100%.

For `O=C(N/N=C/c1ccc([N+](=O)[O-])cc1)c1ccccc1Nc1cccc(C(F)(F)F)c1`, the growth is 111%.

Take `Cc1ccc(Cl)cc1NC(=O)CCl`: the growth is 67.8%.

Consider `O=C(CSc1nnc(-c2ccc(Cl)cc2)o1)Nc1ccc(C(=O)/C=C/c2ccc(Cl)cc2)cc1`, for which the growth is 78%.

On to `O=C1CC(=O)N(C(=O)c2nn(-c3ccc(Cl)cc3)cc2O)N1`, for which the growth was 39.9%.

Turning to `CN1CCc2c(sc3nc4n(-c5ccc(Cl)cc5)cnn4c(=O)c23)C1`, the growth was 70.6%.

With `CC(=O)/C(=C/c1ccc(Br)cc1)C(=O)c1ccccc1`, the growth was 43.4%.

For `O=C(CCCCNC(=O)c1nc(-c2ccccc2)n(-c2ccccc2)n1)NO`, the growth was 67.6%.

As to `Cc1cc(Cl)ccc1Nc1nc(C(F)(F)F)ccc1C(=O)N/N=C/c1cccc(O)c1`, the growth is 29.9%.

`CS(=O)(=O)c1nccc(-c2c(-c3cccc(OCc4ccc(F)cc4)c3)nc3sccn23)n1`: the growth is 69.5%.

For the compound `CCc1cc(Cl)c(OC)c(C(=O)NCC2CCCN2CC)c1O` (stereo not given), the growth is 95.8%.

Turning to `COc1cc(-c2ccc(N=Nc3ccc4c(S(=O)(=O)O)ccc(N)c4c3O)c(OC)c2)ccc1N=Nc1ccc2c(S(=O)(=O)O)ccc(N)c2c1O`, the growth is 95.6%.

In the case of `Cc1n[nH]c(C)c1N=Nc1cccc2c1C(=O)c1ccccc1C2=O`, the growth is 81%.

As to `COc1ccc(-c2cc(-c3ccc(Cl)cc3)nc(SCCCC(=O)NO)n2)cc1OC`, the growth was 1.13% (active).

With `CCn1c2ccc(O)cc2c2c(C)c3c[n+](C)ccc3c(C)c21`, the growth is 16.7%.

With `CNC(=O)c1cn(C2CC2)c2cc(N3CCN(C(=O)c4cc(OC)c(OC)c(OC)c4)CC3)c(F)cc2c1=O`, the growth was 94.3%.

In the case of `Brc1ccc2c(c1)-c1ccccc1C1=NCCN12`, the growth is -5.53% (active).

With `CCCN(CCC)C(=O)[C@H](CC)[C@@H]1CC[C@@H](C)[C@@H]([C@H](C)[C@@H](O)[C@@H](C)C(=O)[C@H](CC)C2O[C@]3(C=C[C@@H](O)[C@]4(CC[C@@](C)([C@H]5CC[C@](O)(CC)[C@H](C)O5)O4)O3)[C@H](C)C[C@@H]2C)O1` (stereo not given in full), the growth was -15.3% (active).

For the compound `CC(=O)N[C@H](C(=O)N[C@@H](CCCNC(=N)N)C(=O)N[C@@H](CCCCN)C(=O)N[C@@H](CCCNC(=N)N)C(=O)N[C@]1(C)CCCCCC/C=C\CCC[C@@](C)(C(=O)N[C@@H](CCCNC(=N)N)C(=O)N[C@@H](CCC(=O)O)C(=O)N[C@@H](CC(C)C)C(=O)N[C@H](C(=O)N[C@@H](CCC(=O)O)C(N)=O)C(C)C)NC(=O)[C@H](CCC(N)=O)NC(=O)[C@H](CC(C)C)NC(=O)[C@H](CC(C)C)NC(=O)[C@H](CCCNC(=N)N)NC(=O)[C@H](CCCNC(=N)N)NC(=O)[C@H](CC(C)C)NC1=O)C(C)C`, the growth is -41.7% (active).
